Consider 19 compounds from PubChem BioAssay (NCATS).

Assay [1] can be described thus: qHTS of pediatric cancer cell lines to identify multiple opportunities for drug repurposing: Primary screen for SK-N-MC cells (AID 1347093). The gist of the method: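 Metabolically active cells were quantified by ATP-dependent luminescence (CellTiter-Glo, 15 min at room temperature) following 48 h treatment. Cells had been plated at 500-1,000 per well and settled for 5 h beforehand.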
In general terms: In qHTS, concentration-response curves come from the screen itself.

A short description of assay [2]: qHTS of pediatric cancer cell lines to identify multiple opportunities for drug repurposing: Primary screen for BT-37 cells (AID 1347094). The gist of the method:
(§1)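 Primary screen of approved and investigational compounds on cells in growth media at 37 degrees C, 5% CO2. MIPE set at 11-point and NPC set at 8-point dilutions; viability scored by ATP-based luminescence at 48 hours.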

Assay [3] is described as follows: qHTS of pediatric cancer cell lines to identify multiple opportunities for drug repurposing: Primary screen for NB-EBc1 cells (AID 1347095). The gist of the method: as §1
Assay [4] can be described thus: qHTS of pediatric cancer cell lines to identify multiple opportunities for drug repurposing: Primary screen for U-2 OS cells (AID 1347096). Note: nearly all actives have a fitted effect of over 50% in size. The gist of the method:
(§2)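 Viability after 48 h compound treatment at 37C, 500-1,000 cells/well, read as ATP luminescence with CellTiter-Glo. Primary screens used 11-point (MIPE, 0.78 nM-46 µM) or 8-point (NPC, 0.59 nM-46 µM) final concentrations; follow-up screens used 11-point dilutions.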

Assay [5] is described as follows: qHTS of pediatric cancer cell lines to identify multiple opportunities for drug repurposing: Primary screen for Saos-2 cells (AID 1347097). Note: nearly all actives have a fitted effect of over 40% in size. The gist of the method:
as §1

The nature of assay [6]: qHTS of pediatric cancer cell lines to identify multiple opportunities for drug repurposing: Primary screen for SK-N-SH cells (AID 1347098). Note: nearly all actives have a fitted effect of over 65% in size. The procedure, abridged: (§3)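 Cells (500-1,000/well) rested 5 h, then received compounds for 48 h; metabolically active cells were measured by CellTiter-Glo luminescence. Final concentrations spanned up to 46 µM (MIPE, 11-point) or 0.59 nM-46 µM (NPC, 8-point) in primary screens, 11-point in follow-ups.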

The nature of assay [7]: qHTS of pediatric cancer cell lines to identify multiple opportunities for drug repurposing: Primary screen for NB1643 cells (AID 1347099). Note: nearly all actives have a fitted effect of over 50% in size. The procedure, abridged:
as §1

Assay [8] is described as follows: qHTS of pediatric cancer cell lines to identify multiple opportunities for drug repurposing: Primary screen for LAN-5 cells (AID 1347100). The gist of the method: as §2
A short description of assay [9]: qHTS of pediatric cancer cell lines to identify multiple opportunities for drug repurposing: Primary screen for BT-12 cells (AID 1347101). Note: nearly all actives have a fitted effect of over 25% in size. The procedure, abridged: as §3
A short description of assay [10]: qHTS of pediatric cancer cell lines to identify multiple opportunities for drug repurposing: Primary screen for Rh18 cells (AID 1347102). Note: nearly all actives have a fitted effect of over 65% in size. The gist of the method:
as §2

SMILES strings stand for the structures. Records with an inconclusive call do not appear. A number with no mark means an inactive call. Calls of active or inactive are those of the source. Calls come from the whole dose curve; as a rule, active = well fitted curve in the direction sought with a large enough effect; inconclusive = small, poorly fitted or top-dose-only effect, or another doubt; inactive = no such curve, though single readings can be large; an effect the other way counts as inactive or inconclusive.
Potency is the fitted concentration of half-maximal effect.

In the case of `CC(C)OC(=O)c1cc2c(OCC(O)CNC(C)(C)C)cccc2[nH]1` (stereo not given), the Potency result in assay [1], in assay [2], in assay [3], in assay [4], in assay [5] and in assay [6] was “inactive” throughout. Moreover, the Potency result in [7], in assay [8], in assay [9] and in assay [10] was “inactive” throughout.

Take `O=C(O)c1cn(C2CC2)c2cc(Cl)c(F)cc2c1=O`: the Potency result in assay [1], in assay [2], in assay [3], in assay [4], in assay [5] and in assay [6] was “inactive” each time. The Potency result in [7], in assay [8], in [9] and in assay [10] was “inactive” each time.

As to `C[N+](C)(CCOc1ccccc1)Cc1cccs1`, the Potency result in assay [1], in assay [2], in [3], in assay [4], in assay [5] and in assay [6] was “inactive” throughout. The Potency result in [7], in [8], in assay [9] and in assay [10] was “inactive” in each case.

Consider `CSCC[C@H](NC(=O)[C@H](Cc1c[nH]c2ccccc12)NC(=O)CCNC(=O)OC(C)(C)C)C(=O)N[C@@H](CC(=O)O)C(=O)N[C@@H](Cc1ccccc1)C(N)=O`, for which the Potency result in assay [1], in assay [2], in assay [3], in assay [4], in assay [5] and in [6] was “inactive” each time. Further, the Potency entry in [7], in assay [8], in [9] and in assay [10] was “inactive” each time.

Consider `CC(NC(CCc1ccccc1)C(=O)O)C(=O)N1C(=O)N(C)CC1C(=O)O` (stereo not given), for which the Potency result in assay [1], in assay [2], in assay [3], in assay [4], in assay [5] and in assay [6] was “inactive” each time. In addition, the Potency entry in [7], in [8], in [9] and in [10] was “inactive” each time.

Regarding `O=C(CO)[C@@H](O)[C@H](O)[C@@H](O)CO`, the Potency entry in [1], in [2], in [3], in [4], in assay [5] and in [6] was “inactive” throughout. Also, the Potency result in assay [7], in assay [8], in assay [9] and in [10] was “inactive” each time.

`CCCC(=O)OCOC(=O)C1=C(C)NC(C)=C(C(=O)OC)C1c1cccc(Cl)c1Cl` (stereo not given): the Potency result in assay [1], in assay [2], in assay [3], in assay [4], in [5] and in [6] was “inactive” each time. Also, the Potency result in [7], in assay [8], in assay [9] and in [10] was “inactive” throughout.

As to `Cn1c(=O)c2c(ncn2CC(=O)O)n(C)c1=O`, the Potency result in assay [1], in assay [2], in assay [3], in assay [4], in assay [5] and in assay [6] was “inactive” in each case. The Potency result in assay [7], in [8], in [9] and in assay [10] was “inactive” throughout.

As for `Brc1ccccc1-c1ccccc1`, the Potency entry in [1], in assay [2], in [3], in assay [4], in [5] and in assay [6] was “inactive” throughout. The Potency result in assay [7], in assay [8], in [9] and in assay [10] was “inactive” each time.

In the case of `C=CCOc1cc(Cl)ccc1C(=O)NCCN(CC)CC`, the Potency result in [1], in assay [2], in assay [3], in [4], in [5] and in [6] was “inactive” throughout. Besides, the Potency entry in assay [7], in assay [8], in assay [9] and in [10] was “inactive” each time.

Take `COc1cc(C(=O)NC2CCCNC2)cc(OC)c1OC` (stereo not given): the Potency result in assay [1], in [2], in assay [3], in assay [4], in [5] and in assay [6] was “inactive” in each case. In addition, the Potency entry in [7], in assay [8], in [9] and in assay [10] was “inactive” each time.

As for `CO[C@@H]1[C@@H](OC)[C@H](C)[C@@](O)(CC(=O)O)O[C@H]1[C@H](C)[C@H]1O[C@@]2(CC[C@@](C)([C@H]3CC[C@@](C)([C@@H]4O[C@@H]([C@H]5O[C@](C)(O)[C@H](C)C[C@@H]5C)C[C@@H]4OC4C[C@H](OC)[C@@H](OC)[C@H](C)O4)O3)O2)C[C@H](O)[C@H]1C` (stereo not given in full), the Potency in [1] was 0.188 µM (active); in assay [2], 0.389 µM (active); in assay [3] it was 0.266 µM (active); in [4], 8.41 µM (active); in [5] it was 5.31 µM (active); in [6], 2.44 µM (active). The Potency was 0.841 µM (active) in assay [7], 1.06 µM (active) in assay [8], 0.347 µM (active) in assay [9] and 3.76 µM (active) in assay [10].

Turning to `CO/N=C(/C(=O)N[C@@H]1C(=O)N2C(C(=O)OCOC(=O)C(C)(C)C)=C(C)CS[C@H]12)c1csc(N)n1`, the Potency in assay [1] was 26.6 µM (active). The Potency entry in assay [2], in assay [3], in [4], in assay [5], in assay [6] and in assay [7] was “inactive” in each case. Also, the Potency result in [8], in assay [9] and in [10] was “inactive” in each case.

Take `O=C(CCCl)NCCc1ccccc1`: the Potency entry in [1], in [2], in [3], in assay [4], in assay [5] and in [6] was “inactive” in each case. For the same compound, the Potency entry in [7], in assay [8], in [9] and in [10] was “inactive” each time.

For `O=C(O)Cc1ccc(OCCNC[C@H](O)c2ccccc2)cc1`, the Potency result in assay [1], in [2], in assay [3], in assay [4], in [5] and in assay [6] was “inactive” in each case. In addition, the Potency entry in assay [7], in [8], in [9] and in assay [10] was “inactive” in each case.

For the compound `Cc1onc(-c2c(Cl)cccc2Cl)c1C(=O)Cl`, the Potency result in assay [1], in assay [2], in [3], in assay [4], in assay [5] and in [6] was “inactive” throughout. Further, the Potency result in [7], in [8], in assay [9] and in assay [10] was “inactive” throughout.

Take `C[C@H]1C[C@@H]2[C@H]([C@@H](O)C[C@@]3(C)[C@H]2CC[C@]3(O)C(=O)CO)[C@@]2(C)C=CC(=O)C=C12`: the Potency result in assay [1], in [2], in assay [3], in assay [4], in assay [5] and in assay [6] was “inactive” throughout. The Potency entry in assay [7], in assay [8], in assay [9] and in assay [10] was “inactive” each time.

Regarding `NS(=O)(=O)c1cc(C(=O)NN2C[C@H]3[C@H]4CCC(C4)[C@H]3C2)ccc1Cl`, the Potency result in [1], in assay [2], in [3], in assay [4], in assay [5] and in [6] was “inactive” each time. In addition, the Potency result in assay [7], in [8], in assay [9] and in assay [10] was “inactive” in each case.

Turning to `CCCCCC[C@@H](CCC)C(=O)O`, the Potency entry in [1], in [2], in [3], in assay [4], in assay [5] and in assay [6] was “inactive” in each case. Moreover, the Potency entry in [7], in assay [8], in [9] and in assay [10] was “inactive” in each case.
